What all share (test): Cytotoxic Profiling of Annotated Libraries Using Quantitative High-Throughput Screening (AID 1296008); further: nearly all actives have a fitted effect of over 60% in size
Holding throughout (conditions): Five cell lines viability, CellTiter-Glo ATP luminescence, 48-72 h; max response: active compounds read low

Assay [1] deals with CRL-7250. An outline of the steps:
(§1)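 Compounds were pin-transferred onto cells and incubated 48 or 72 hr at 37 degree Celsius, 95% humidity. CellTiter-Glo was added, plates sat 10 min at room temperature, then ATP-coupled luminescence was imaged as the viability read-out.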

The subject of assay [2] is HEK293. An outline of the steps:
as §1

In assay [3] the test system is HaCat. An outline of the steps:
as §1

For assay [4], the system named is KB-3-1. An outline of the steps:
as §1

In assay [5] the test system is NIH3T3. An outline of the steps:
as §1

Records with an inconclusive call do not appear. Some structures have more than one record in an assay (separate samples or runs), and their calls can disagree. A number with no mark means an inactive call. Activity calls are given as the source filed them. The call rests on the fitted dose curve; in most records, active means well fitted inhibition curve with a large enough effect; inconclusive means small, poorly fitted or top-dose-only effect; inactive means flat fitted curve, though single readings scatter.
On the % scale 0 is the no-effect control and ±100 the full control effect; potency means the concentration at half of the fitted maximal effect.

For `CS(=O)(=O)NCC1CCC(Nc2nc3c(s2)CCSc2ccccc2-3)CC1` (stereo not given), the max response is -26.8% in assay [1] and -22.2% in assay [4]. Besides, the Potency in assay [2] is 14.6 µM (active). Also, in assay [3], the result was inactive.
As for `COc1ccccc1NC(=O)OCC1CCN(C(=O)OC(C)(C)C)CC1`, the max response in assay [1] is -0.083%; in assay [2] it was -0.473%; in assay [3], 2.46%; in assay [4] it was -8.5%.
In the case of `C=C1[C@@H]2CC[C@@H]3[C@@](CCC4C(C(=O)O)(C(=O)O)C[C@@H](O[C@@H]5O[C@H](CO)[C@@H](O)[C@H](O)[C@H]5OC(=O)CC(C)C)C[C@]43C)(C2)[C@H]1O` (stereo not given in full), the max response in assay [1] is -6.97%; in assay [2] it was -0.701%; in assay [3] it was 2.26%. Further, the call in assay [4] was inactive.
Regarding `Cc1cc2c(F)c(Oc3ncnn4cc(OCC(C)O)c(C)c34)ccc2[nH]1` (stereo not given), the max response in assay [1] was -24.6%; in assay [3] it was -0.656%; in assay [4], -12.6%. In assay [2], the Potency is 5.8 µM (active).
For `CC(O)/C=C/C1(O)C2(C)COC1(C)CC(O)C2` (stereo not given), the max response was -12.7% in assay [1], -7.99% in assay [2], -4.33% in assay [3] and -4.44% in assay [4].
As to `CC[C@]1(O)CC2CN(CCc3c([nH]c4ccccc34)[C@@](C(=O)OC)(c3cc4c(cc3OC)N(C)[C@H]3[C@@](O)(C(=O)OC)[C@H](OC(C)=O)[C@]5(CC)C=CCN6CC[C@]43[C@@H]65)C2)C1` (stereo not given in full), the Potency is 0.259 µM (active) in assay [1], 0.0651 µM (active) in assay [2] and 0.0366 µM (active) in assay [4]. Also, the max response in assay [3] is 4.47%.
With `C=C1C(=O)OC2C1CCC(=C)C1CC(OC(C)=O)C(=C)C12` (stereo not given), the Potency in assay [1] was 18.4 µM (active); in assay [2], 11.6 µM (active). Also, the figures for the max response in assay [3] and in assay [4] were -12% and 1.53%, respectively.
Consider `COc1cc2nc(N3CCCC3)nc(NCCCCCN3CCCC3)c2cc1OC`, for which the Potency in assay [1] was 20.6 µM (active); in assay [2], 4.61 µM (active); in assay [3] it was 18.4 µM (active); in assay [4], 16.4 µM (active).
For `CC(=O)C12OC(C)(C)OC1CC1C3CCC4=CC(=O)C=CC4(C)C3(F)C(O)CC12C` (stereo not given), the max response in assay [1] was -7.35%; in assay [2] it was -19.2%; in assay [3], -3.19%. For the same compound, in assay [4], the compound was called inactive.
Take `COc1cc(-c2ncn(/C=C\C(=O)OC(C)C)n2)cc(C(F)(F)F)c1`: the Potency in assay [1] was 4.11 µM (active); in assay [2], 0.259 µM (active); in assay [3], 2.06 µM (active); in assay [4], 1.84 µM (active).
Regarding `CC(C)(C)Nc1nc(Nc2ccc(C(N)=O)cc2)cc(N)c1C#N`, the values for the Potency in assay [1], in assay [2] and in assay [4] were 13 µM (active), 1.64 µM (active) and 5.8 µM (active), respectively. For the same compound, the max response in assay [3] was -5.65%.
For the compound `Nc1ccc(/C=C/C(=O)NCc2cc3cc(-c4ccc(C(=O)N5CCC(F)(F)CC5)cc4)cc(-c4ccc(F)cc4)c3o2)cn1`, the Potency is 3.66 µM (active) in assay [1], 0.58 µM (active) in assay [2], 5.17 µM (active) in assay [3] and 0.92 µM (active) in assay [4].
As for `O=C(Cc1ccc(-c2ccccc2)cc1)NC1CCC1`, the outcome in assay [1] was inactive. Besides, the max response was 2.52% in assay [2], -21.1% in assay [3] and 4.19% in assay [4].
For the compound `CC(C)(C)Nc1nc2cc(Cl)c(Cl)cc2nc1S(C)(=O)=O`, the Potency was 16.4 µM (active) in assay [1], 4.11 µM (active) in assay [2], 5.8 µM (active) in assay [3] and 13 µM (active) in assay [4].
Consider `CN(CCc1ccc(Nc2ncc(-c3cccnc3)s2)cc1)Cc1ccccc1`, for which the max response in assay [1] was -10.2%; in assay [3], -1.85%; in assay [4] it was -12.1%. Further, the Potency in assay [2] is 7.31 µM (active).
As for `COCCOc1cnc2ccn([C@H](C)c3nnc4c(F)cc(-c5cnn(C)c5)cn34)c(=O)c2c1`, the compound was classed as inactive in assay [1]. Further, the max response in assay [2] was 1.47%; in assay [3], 4.9%; in assay [4], 1.49%.
As for `O=C(O)[C@@H]1C[C@H]2C[C@@H](CCc3nn[nH]n3)CC[C@H]2CN1`, the max response in assay [1] is 0.564%; in assay [2], 1.79%; in assay [3], 2.14%. Also, in assay [4], the result was inactive.
With `C=C1C(=O)OC2/C=C(\CO)CC/C=C(\C=O)CC(OC(=O)CC(C)C)C12` (stereo not given), the max response in assay [1] was -22.7%; in assay [3], -10.5%; in assay [4], -5.58%. The Potency in assay [2] is 12.8 µM (active).
Regarding `COC(=O)Cc1cc2c(c([N+](=O)[O-])c1)N(C(=O)CC[C@H](N)C(=O)O)CC2`, the max response in assay [1] is -4.18%; in assay [2], -4.25%; in assay [3], -29.1%; in assay [4], 7.29%.
Take `NC(=O)[C@H]1CCS[C@@H]2C[C@]3(CCCN3C(=O)Cc3ccc(NC(=O)COc4ccc(Cl)cc4Cl)cc3)C(=O)N12`: the values for the max response in assay [1] and in assay [3] were -14.3% and -24.7%, respectively. The Potency in assay [2] is 7.41 µM (active); in assay [3] it was 18.6 µM (active); in assay [5], 11.7 µM (active).
On to `Cc1cc(C(=O)N2Cc3cnn(C)c3Nc3ccccc32)ccc1CNC(=O)N1CCC[C@H]1C(=S)N1CCCN(C)CC1`, for which the max response in assay [1] is 2.05%; in assay [2] it was -0.106%; in assay [3] it was -21.4%; in assay [4], 2.82%.

The values are drawn from PubChem BioAssay (NCATS).
